The values that follow come from PubChem BioAssay AID602144 (Vanderbilt Specialized Chemistry Center, 2011).

One may read the remaining activity as the signal under treatment as a percentage of the control signal.

Where “and” joins values, the source holds several entries; their conditions need not be identical. Identical values can stand only once. Calls of active or inactive are those of the source. No stated cut-off is given here; in the data, active means remaining activity below about 50%; inactive means the rest.

Sequence of Phospholipase D1 (Homo sapiens) (Q13393 whole entry, looked up): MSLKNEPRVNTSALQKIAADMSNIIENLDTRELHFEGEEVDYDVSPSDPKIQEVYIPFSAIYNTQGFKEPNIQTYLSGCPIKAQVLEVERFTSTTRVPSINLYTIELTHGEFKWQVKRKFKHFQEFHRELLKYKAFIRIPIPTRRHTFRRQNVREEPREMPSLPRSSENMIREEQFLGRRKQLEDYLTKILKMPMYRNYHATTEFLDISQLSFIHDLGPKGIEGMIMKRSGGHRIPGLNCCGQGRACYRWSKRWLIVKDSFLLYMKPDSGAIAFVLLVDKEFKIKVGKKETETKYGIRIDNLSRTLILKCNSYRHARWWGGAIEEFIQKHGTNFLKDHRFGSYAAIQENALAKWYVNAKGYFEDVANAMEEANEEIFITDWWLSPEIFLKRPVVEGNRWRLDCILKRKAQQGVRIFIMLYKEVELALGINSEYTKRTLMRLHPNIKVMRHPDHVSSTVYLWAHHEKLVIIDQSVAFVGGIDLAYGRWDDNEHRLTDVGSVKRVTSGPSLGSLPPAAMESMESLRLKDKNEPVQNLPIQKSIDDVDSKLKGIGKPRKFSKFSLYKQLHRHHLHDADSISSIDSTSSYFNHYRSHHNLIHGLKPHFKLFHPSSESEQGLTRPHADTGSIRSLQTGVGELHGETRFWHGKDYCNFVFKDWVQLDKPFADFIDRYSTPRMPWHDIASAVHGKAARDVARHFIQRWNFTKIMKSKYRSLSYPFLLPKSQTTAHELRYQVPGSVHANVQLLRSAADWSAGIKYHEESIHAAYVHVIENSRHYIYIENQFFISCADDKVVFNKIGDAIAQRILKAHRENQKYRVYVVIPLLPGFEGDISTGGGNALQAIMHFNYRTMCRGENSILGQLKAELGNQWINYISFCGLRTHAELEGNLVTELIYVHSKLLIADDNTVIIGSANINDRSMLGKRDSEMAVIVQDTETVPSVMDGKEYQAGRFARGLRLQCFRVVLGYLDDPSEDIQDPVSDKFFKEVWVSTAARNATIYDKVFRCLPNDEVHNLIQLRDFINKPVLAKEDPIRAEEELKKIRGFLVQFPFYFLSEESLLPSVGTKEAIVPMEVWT
Sequence of Phospholipase D1 (Homo sapiens) (Q13393 whole entry, looked up): as above

The test addresses Phospholipase D1 (Homo sapiens) (UniProt Q13393). Put plainly: PLD1 inhibitors in cells, Calu-1 cells, single concentration (AID 602144).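 Further: tested at 200 nM.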 Conditions: cellular PLD1 activity, active compounds read low.
For `O=C(c1ccc(F)c(F)c1)N1CCC[C@@H]1CN1CCC2(CC1)C(=O)NCN2c1ccccc1`, the remaining activity was 93.7% (inactive). The figure for `O=C(NCCN1CCC2(CC1)C(=O)NCN2c1ccccc1)c1ccc2c(c1)C(=O)OC2=O` is 103% (inactive); for `C[C@H](CN1CCC2(CC1)C(=O)NCN2c1ccccc1)NC(=O)c1cc2cc(F)ccc2[nH]1` it is 2.46% (active).

In the case of `O=C(NCCN1CCC2(CC1)C(=O)NCN2c1ccc(Cl)cc1)c1cc2cc(F)ccc2[nH]1`, the remaining activity is 79.4% (inactive). The figure for `O=C(NCCN1CCC2(CC1)C(=O)NCN2c1ccc(F)c(F)c1)c1cnc2ccccc2c1` is 91.3% (inactive). Next, `O=C(NCCN1CCC2(CC1)C(=O)NCN2c1ccccc1)C(c1ccccc1)c1ccccc1`: 99.2% (inactive). The figure for `CCC(=O)N[C@@H](C)CN1CCC2(CC1)C(=O)NCN2c1ccccc1` is 93.3% (inactive); for `O=C(NCCN1CCC2(CC1)C(=O)NCN2c1cccc(F)c1)c1ccc(Cl)cc1Cl` it is 110% (inactive); for `O=C(NCCN1CCC2(CC1)C(=O)NCN2c1ccccc1)c1ccnnc1` it is 104% (inactive). Turning to `O=C(COCc1ccccc1)NCCN1CCC2(CC1)C(=O)NCN2c1cccc(F)c1`, the remaining activity was 108% (inactive). Consider `O=C1c2ccccc2C(=O)N1CCN1CCC2(CC1)C(=O)NCN2c1ccccc1`, for which the remaining activity was 102% (inactive). The figure for `O=C(NCCN1CCC2(CC1)C(=O)NCN2c1ccc(Br)cc1)c1cnc2ccccc2c1` is 94.1% (inactive). Next, `Cc1cccc(C(=O)N[C@@H](C)CN2CCC3(CC2)C(=O)NCN3c2ccccc2)c1`: 70% (inactive); `O=C(c1ccc2ccccc2c1)N1CCCC1CN1CCC(n2c(=O)[nH]c3ccccc32)CC1` (centres undefined): 101% (inactive) and 112% (inactive).
